Measured values from PubChem BioAssay AID1981 (Southern Research Specialized Biocontainment Screening …, 2009).
In all, about 2,200 compounds went through this assay and about 480 (22%) were called active. Not all results are given here. Potency and affinity values are given separately. Unmarked numbers belong to inactive results. How the calls were made is not given here.

assay: S. Typhimurium GFP fluorescence modified counterscreen for PhoP regulon inhibitor project dose response (AID 1981); conditions: 4 h; series mostly up to 150 µM; inhibition: at the top concentration;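 further: 0% = induced DMSO wells and 100% = uninduced wells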

| Compound | inhibition |
| --- | --- |
| CC(C)n1cc(C(=O)N2CCCC(N3CCN(c4ccc(F)cc4)CC3)C2)cn1 (stereo unspecified) | -15.7% |
| O=C(CSc1nc2ccccc2o1)Nc1ccc(N2CCOCC2)c(Cl)c1 | 12.4% |
| O=C(c1ccccc1)N1CCSC1=S | -8.47% |
| CC1(C)CC(=O)C(/C=N/c2ncccc2C(=O)O)=C(O)C1 | 21.9% |
| CCCCCn1c(N)c(C(=O)NCc2cccs2)c2nc3ccccc3nc21 | -20.1% |
| O=C(c1ccc2nc(N3CCOCC3)sc2c1)N1CCC(Cc2ccccc2)CC1 | 3.45% |
| COc1ccc(-c2nnn(CC(=O)N(Cc3ccco3)C(C(=O)NCC3CCCO3)c3ccco3)n2)cc1 (stereo unspecified) | 1.01% |
| C#CC(=O)N(c1cc(OC)ccc1OC)C(C(=O)NC1CCCC1)c1cccs1 (stereo unspecified) | 17.8% |
| CCC(C)NC(=O)c1ccccc1NC(=O)C(C)N(c1ccccc1)S(C)(=O)=O (stereo unspecified) | -9.1% |
| Nc1nc(-c2ccc3c(c2)OCCO3)cs1 | -7.79% |
| CN(C)c1ccc(Nc2nc(-c3cccnc3)cs2)cc1 | 35.9% |
| CCn1c2ccccc2c2cc(N)ccc21 | 15.1% |
| CCc1cccc(NC(=O)Nc2cccs2)c1 | 6.84% |
| COc1ccc(N=c2cc(-c3ccc(OC)cc3)oc3ccccc23)cc1 | -4.77% |
| CCCNC(=O)CSc1nnc(C)s1 | -0.53% |
| Cn1ccnc1C(O)c1ccc(OCc2ccccc2)cc1 (stereo unspecified) | -7.82% |
| CSc1nnc2c3c4c(sc3nc(-n3nc(C)cc3C)n12)COC(C)(C)C4 | -16.7% |
| COc1ccc(NC(=O)c2ccc(OC)cc2)cc1 | -1.66% |
| FC(F)(F)C1=CC(c2ccc(Br)cc2)=NCCN1 | 0.22% |
| N=c1scc(-c2ccccc2)n1/N=C/c1ccco1 | 26.4% |
| COc1ccc(-c2nnc(SCCC(=O)O)n2-c2ccccc2)cc1 | -16.3% |
| O=C(NCCNc1ccc([N+](=O)[O-])cc1C(F)(F)F)c1cccc(F)c1 | 35.4% |
| Oc1ccc(Br)cc1-c1nc2cnccn2c1NC1CCCCC1 | -0.48% |
| O=C1CCCc2nc(N3CCN(Cc4ccccc4)CC3)ncc21 | -1.19% |
| COc1ccccc1CC1(C)NC(=O)N(CC(=O)N2CC(C)OC(C)C2)C1=O (stereo unspecified) | -6.09% |
| Cc1ccccc1OCCSCc1nc2ccccc2[nH]1 | 8.48% |

| Compound | inhibition |
| --- | --- |
| O=C(Nc1ccc(S(=O)(=O)Nc2nccs2)cc1)c1cc(-c2ccccc2)nc2ccccc12 | 11.3% |
| CC(CN1CCOCC1)C(=O)c1ccccc1 (stereo unspecified) | 19.3% |
| Cc1ccc(C(=O)c2ccccc2C(=O)O)c(O)c1 | -1.21% |
| Cc1cc(C(=O)NCc2cccs2)cs1 | 1.82% |
| CCCc1cc(N2CCN(c3ccccn3)CC2)n2nc(C)c(-c3ccccc3)c2n1 | -17.1% |
| COc1ccc(CNc2nc3c(c(=O)[nH]c(=O)n3C)n2CCCc2ccccc2)cc1 | -7.59% |
| COc1nc(-c2ccccc2)ccc1-c1noc(C)n1 | -2.17% |
| NCCCCCc1nnc(SCc2ccc(Cl)cc2Cl)o1 | 2.99% |
| Cc1ccc([N+](=O)[O-])cc1-c1ccc(/C=C(\C#N)c2[nH]nc(N)c2C#N)o1 | -4.17% |
| CNC(=O)CN(c1ccc(F)cc1)S(=O)(=O)c1cc(C)ccc1OC | -12.1% |
| CCN1C(=O)N/C(=C/c2ccc(Sc3ccc(C)cc3)o2)C1=O | -11% |
| O=C(CCCCCNc1nc(=S)[nH]c2ccccc12)NCCc1c[nH]c2ccccc12 | -9.04% |
| Cc1ccc2nc(NNC(=O)c3ccc(S(=O)(=O)N4CCc5ccccc5C4)cc3)sc2c1 | 33.6% |
| C=CCNCC#CCOc1ccc(OC)cc1 | -8.21% |
| Cn1cccc1C(=O)OCc1csc(-c2ccccc2)n1 | -2.79% |
| Cc1ccc(S(=O)(=O)NCc2ccc(C(=O)N3CCN(c4ccccn4)CC3)cc2)cc1 | 10.4% |
| O=C(CCCN1Cc2ccccc2C1)c1ccc(F)cc1 | -30.9% |
| CCOC(=O)N1CCC(NC(=O)CCC(=O)c2ccccc2)CC1 | -13.1% |
| CN1C(=S)N(c2ccccc2)C(=O)/C1=C/c1ccco1 | -3.89% |
| Cc1ccc(C(=O)Nc2ccccc2C(N)=O)o1 | 2.22% |
| COc1cccc(-n2c(SCc3cc(=O)oc4cc(O)c(O)cc34)nc3ccccc3c2=O)c1 | 24.6% |
| Cc1cccc(-n2c(N)cc(=O)[nH]c2=S)c1 | 36.5% |
| C/C(=N\NC(=O)c1ccccc1)c1ccc2c(c1)OCO2 | -1.5% |
| CCOc1ccccc1NS(=O)(=O)c1ccc(Br)s1 | -5.39% |
| Clc1cc(Br)ccc1OCCn1ccnc1 | 9.91% |
| O=C(COc1ccc(Br)cc1Cl)NC(=O)NCc1ccccc1 | -14.2% |

| Compound | inhibition |
| --- | --- |
| CC(C)NCCCOc1ccc(Cl)cc1Br | 12% |
| Clc1ccc(Nc2ccc(NCc3ccccc3)nn2)cc1 | 8.59% |
| Clc1ccc(OCCCn2ccnc2)c(Br)c1 | 7.23% |
| CCCCNCCCOc1cccc(Cl)c1Cl | 3.42% |
| CCCCCNS(=O)(=O)c1cc(C)ccc1OC | 2.03% |
| O=C1Nc2ccccc2C(O)(C(=O)N2CCCCC2)N1c1ccccc1 (stereo unspecified) | 0.43% |
| Cc1cc(C2=NNC(=NC3CC3)SC2)c(C)n1Cc1ccco1 | -6.12% |
| Cc1cccc(OCCCSc2nc3ccc(C)cc3[nH]2)c1 | 8.72% |
| C=C(C)Cn1c(CCn2c3ccccc3c3ccccc32)n[nH]c1=S | -5.59% |
| N#C/C(=C\c1c(Cl)cccc1Cl)c1nc2ccccc2[nH]1 | 0.17% |
| COCc1cc(C)nc(N2CCc3ccccc32)c1C#N | -15% |
| CCOc1ccc2nc(COC(=O)c3ccco3)c(C(C)=O)[n+]([O-])c2c1 | 5.1% |
| CN(C)CC(=O)Nc1nc(-c2ccccc2)cs1 | 2.72% |
| COc1ccc(-c2csc(NC(=O)C3CCCO3)n2)cc1 (stereo unspecified) | -2.8% |
| COc1ccc2cc(C)c3nnc(SCC(=O)Nc4nc(-c5ccccc5)cs4)n3c2c1 | -5.19% |
| Cc1ccc(NC(=O)CCN2CCc3ccccc3C2)cc1 | 8.78% |
| CCOC(=S)SCC(=O)Nc1nc(-c2ccccc2)cs1 | -12.2% |
| Cc1ccc(C[n+]2cc(-c3ccc(Cl)cc3)n3c2CCC3)cc1 | 0.58% |
| CCCCCOC(=O)C1=C(C)Nc2nnnn2C1c1ccc(OC)c(OC)c1OC (stereo unspecified) | -12.6% |
| Cc1ccc(Nc2nc(CSc3nnc(-c4ccc(F)cc4)n3C)cs2)cc1 | 12.9% |
| CSc1cccc(NC(=O)COc2cccc3ccccc23)c1 | 26.1% |
| COc1ccc(OC)c(NC(=S)NCCCN2CCOCC2)c1 | -26.3% |
| COc1ccccc1NC(=S)NNC(=O)c1c(Cl)c(C)nn1C | -16.2% |
| C=CCN(CC=C)Cc1c[nH]c2ccccc12 | -6.22% |
